Consider 91 molecules from PubChem BioAssay AID602244 (Sanford-Burnham Center for Chemical Genomics, 2012).

SMILES strings stand for the structures. Screen size: about 360,000 compounds; about 1,300 (0.36%) were called active. For the sample, actives were picked, then their nearest neighbours and some compounds at random. Unmarked numbers belong to inactive results. No stated cut-off is given here; in the data, active means inhibition above about 34% (passing the limit was not always enough); inactive means the rest.

For this test, the target named is C-X-C chemokine receptor type 6 (Homo sapiens) (UniProt O00574). The test can be described thus: blockade of CXCL16-induced CXCR6 beta-arrestin recruitment – cell-based, luminescence, CHO-K1 PathHunter, 1536-well, primary screen (AID 602244).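 Further: antagonist mode with CXCL16 agonist at 10 nM final; 0% = 10 nM CXCL16 with DMSO and 100% = unstimulated wells without agonist.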 Conditions: at 20 µM, stronger effect = higher value. On the technique in general: Arrestin recruitment assays detect the binding of arrestin to an activated receptor.
C-X-C chemokine receptor type 6 (Homo sapiens), sequence (O00574 whole entry, looked up): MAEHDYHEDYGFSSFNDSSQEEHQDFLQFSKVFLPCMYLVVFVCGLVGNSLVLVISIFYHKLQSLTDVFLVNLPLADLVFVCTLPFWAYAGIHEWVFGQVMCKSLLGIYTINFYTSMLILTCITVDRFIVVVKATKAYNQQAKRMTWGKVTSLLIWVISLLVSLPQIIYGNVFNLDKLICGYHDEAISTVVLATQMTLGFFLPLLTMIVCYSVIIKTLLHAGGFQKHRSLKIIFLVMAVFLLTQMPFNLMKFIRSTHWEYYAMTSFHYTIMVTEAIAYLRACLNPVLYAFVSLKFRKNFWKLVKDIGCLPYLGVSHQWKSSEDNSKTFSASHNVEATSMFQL
In general, inhibition refers to the change of the read-out against control, counted positive when it falls. On to `Cc1ccc(N=Cc2c(O)n(-c3nccs3)c(=O)c3ccccc23)c(C)c1`, for which the inhibition is 4.8%. Regarding `COc1cccc(NC(=O)Cn2c3ccc(F)cc3c3nc4n(c(=O)c32)CCS4)c1`, the inhibition was 4.8%.

Consider `Cc1ccc(/C=N/NC(=O)C(NC(=O)c2ccccc2)c2n[nH]c(=O)c3ccccc23)cc1` (stereo unspecified), for which the inhibition is -2.3%. For `COc1ccc(C(O)c2nc(-c3ccc(OC)nc3)cs2)cc1` (stereo unspecified) the value was -1.3%.

As for `O=C(COC(=O)c1cccc(Br)c1)Nc1cccc2c1C(=O)c1ccccc1C2=O`, the inhibition was -9.2%. Then `COCCN(C(=S)Nc1cccc(Cl)c1C)C(C)c1ccco1` (stereo unspecified), with 3.3%; and `COc1ccc(NC(=O)C2Cc3c(-c4ccc5c(c4)OCO5)ccnc3O2)cn1` (stereo unspecified), with -3.9%; and `CCCCCCCCCCOC(=O)Cn1c(COc2cccc(OC)c2)[n+](C)c2ccccc21`, with 47.7% (active). Then `CCOc1ccc(CN2CCC(n3nccc3NC(=O)C3CC3)CC2)cc1CO`, with 3.8%; and `CCOC(=O)C(=Cc1ccccc1)C(=O)c1ccccc1`, with 24%; and `CCN(CC)CCn1c(N)c(S(=O)(=O)c2ccccc2)c2nc3ccccc3nc21`, with 45.9% (active). Then `Cc1ccc(/C=N/NC(=O)CSc2nc3ccccc3o2)cc1`, with -6.5%.

For `CCOC(=O)N1CCC(N2Cc3cccc(C(=O)Nc4ccc(S(=O)(=O)N(CC)CC)cc4)c3C2=O)CC1`, the inhibition was -2.9%. On to `O=C(OCC(=O)N1CCc2ccccc21)C1CCCN1S(=O)(=O)c1ccc(Cl)cc1` (stereo unspecified), for which the inhibition is -11.4%. For `O=C1/C(=C\c2ccc([N+](=O)[O-])cc2)CS(=O)(=O)C/C1=C/c1ccc([N+](=O)[O-])cc1` the value was 96.9% (active).

With `O=C1NCC(c2ccccc2)(c2ccccc2)C(=O)N1`, the inhibition was 3.6%. Regarding `COc1ccc(NC(=O)c2oc3ccc(S(=O)(=O)N4CCOCC4)cc3c2C)cc1`, the inhibition is -0.9%. For `C/C(=N/NC(=O)CCc1ccccc1)c1ccco1` the value was -3.6%. For `COc1cccc(NCCC(=O)c2cccc([N+](=O)[O-])c2)c1` the value was 2.4%; for `CN(O)C(=S)c1ccccc1`, 73.3% (active); for `CCN(CC)CCCNC(=O)CCn1nc(-c2ccc(Cl)cc2)ccc1=O`, 2.5%.

`O=C(NNC(=S)NCCCN1CCOCC1)c1ccncc1`: the inhibition is 3.2%. On to `C[C@H]1CN([C@@H](C)CO)C(=O)c2cc(C3=CCCCC3)cnc2O[C@@H]1CN(C)C(=O)Cc1ccccc1`, for which the inhibition was -0.7%. For `NC(=O)c1ccc(N2CCCC2)nc1` the value was 1%. Consider `O=C(Nc1ccc(S(=O)(=O)N2CCOCC2)cc1)C1CCN(S(=O)(=O)c2ccc(Cl)cc2)CC1`, for which the inhibition is 0.6%.

In the case of `CC(=O)Nc1cc(-c2ccc(N3CCN(C)CC3)cc2)cn2c(-c3ccc(F)cc3)cnc12`, the inhibition was 89.5% (active). Take `O=C(c1ccncc1)N1CCN(S(=O)(=O)c2cc(C(F)(F)F)cc(C(F)(F)F)c2)CC1`: the inhibition is -2.1%. With `O=C(Cc1ccccc1)N1CCN(S(=O)(=O)c2ccc([N+](=O)[O-])cc2)CC1`, the inhibition was -15.5%. Then `Cc1c(C(=O)NCCN(C)C)oc2ccc(S(=O)(=O)N3CCCC3)cc12`, with 65.9% (active); and `O=C(NCCc1ccccc1)c1ccc(NC2=NC3CS(=O)(=O)CC3S2)cc1` (stereo unspecified), with 0%; and `COc1cccc(CNC(=O)C2CCN(S(=O)(=O)c3cccc4cccnc34)CC2)c1`, with -1.1%. Then `O=C(COc1nsnc1N1CCOCC1)Nc1ccccc1Cl`, with -3.6%. As for `Cc1cc(C(=O)OCC(=O)Nc2ccccc2Cl)c(C)o1`, the inhibition was -6.7%. Then `O=C(C1CC(=O)N(c2ccc(F)cc2)C1)N1CCN(c2ccccc2)CC1` (stereo unspecified), with 7%. For `COCCCNC(=S)NNC(=O)C(O)(c1ccccc1)c1ccccc1` the value was 14.6%; for `COc1ccc(-c2csc(Cc3nc(O)cs3)n2)cc1`, 66.9% (active); for `CC1(C(=O)NCCc2c[nH]c3ccccc23)C=CC2(CCCCC2)N1C(=O)c1ccccc1` (stereo unspecified), -1.9%. Then `Cc1ccc(OCCCCc2c(C)n[nH]c2C)cc1`, with -0.7%.

As for `CC1(C)OC(=O)C2=C(C[C@@H](C3CCCCC3)O[C@@H]2c2ccc(Cl)cc2)O1`, the inhibition was 8.1%. Turning to `Cc1ccc(/C=N/NC(=O)C2=NNC(c3ccccc3)(c3ccccc3)C2)c(O)c1`, the inhibition was 49.2% (active). In the case of `CC1CN(CC(=O)NC(C)c2ccccc2)CC(C)O1` (stereo unspecified), the inhibition was 4.8%.

`COc1ccc(CN2CCNC(=O)C2CC(=O)NCc2cn[nH]c2-c2ccccc2)c(F)c1` (stereo unspecified): the inhibition is -0.4%. Regarding `CC(=O)N1c2ccc(S(=O)(=O)N3CCCC(C(=O)Nc4cccc(F)c4)C3)cc2CC1C` (stereo unspecified), the inhibition was -11.7%. Then `Cc1cccc(C(=O)Nc2ccc(Oc3cnccn3)cc2)c1`, with 1.5%; and `COc1ccc(C2/C=C\CN(S(=O)(=O)c3cccs3)CC(=O)N2Cc2ccc(F)cc2)cc1` (stereo unspecified), with 10.5%. Then `N#Cc1c(NC(=O)c2ccc(N3CCOCC3)c([N+](=O)[O-])c2)sc2c1CCCC2`, with 15.6%.

`Cc1cc(/C=C2/SC(=O)N(CC(=O)OC(C)C)C2=O)c(C)n1C`: the inhibition was 1.9%. Then `COc1cccc2sc(N(CCCN(C)C)C(=O)CCS(=O)(=O)c3ccccc3)nc12`, with 44.2% (active); and `COc1cc(NC(=O)Nc2ccc(C)cc2)cc([N+](=O)[O-])c1`, with 2.8%. On to `O=C(COc1cccc2c1CCNC2=O)NC1CCCCC1`, for which the inhibition is -2.3%.

On to `O=C(NC1=CC(=O)c2ccccc2C1=O)c1ccccc1`, for which the inhibition was 71.6% (active). For `COC(=O)CN1C(=O)[C@H]2[C@@H](/C=C/c3ccccc3)N3C(=O)CN(Cc4ccccc4)C(=O)[C@@]3(Cc3ccccc3)[C@H]2C1=O`, the inhibition was -9.8%. As for `CCCCn1c(N)c(N(CC(C)C)C(=O)c2cccc(S(=O)(=O)N3CCN(C(C)=O)CC3)c2)c(=O)[nH]c1=O`, the inhibition is 1.2%. With `CC1CCC(NS(=O)(=O)c2ccc3c(c2)CC(=O)N3)CC1` (stereo unspecified), the inhibition was -9.8%. Then `CCN(CC)C(=O)CC1(c2ccccc2OC)CCOC(C(C)C)C1` (stereo unspecified), with 6.3%; and `S=C(NCCC1=CCCCC1)Nc1ccccc1`, with -7%; and `O=C(c1ccccc1)C(Cn1cncn1)C(Sc1ccccc1)c1ccccc1` (stereo unspecified), with 5.2%. `O=C1CCC(=O)N1CCC(=O)N(C(=O)NC1CCCCC1)C1CCCCC1`: the inhibition is 0%. For `CC(=O)Nc1nc(C)c(Cc2ccccc2)c(=O)[nH]1` the value was 4.4%. For `Cc1ccc(-c2noc(CCC(=O)Nc3ccccc3N3CCN(C)CC3)n2)cc1` the value was 6%; for `COc1ccc(NC(=O)/C(Cl)=C(/Cl)S(=O)Cc2ccc(C)cc2)cn1` (stereo unspecified), 94.9% (active); for `CCc1ccccc1N(CC(=O)N1CCN(c2ccccc2F)CC1)S(C)(=O)=O`, 1.2%. For `CCCCCCCCCCOC(=O)C[N+](C)(C)CC1CCCCC1O` (stereo unspecified) the value was 57.1% (active); for `CC(=O)N1CCc2c(sc(NC(=O)CCS(=O)(=O)c3ccc(C)cc3)c2C(N)=O)C1`, 8.6%.

Turning to `CC(=O)Nc1ccc(S(=O)(=O)NCC2CCC(C(=O)NCCc3ccccc3)CC2)cc1` (stereo unspecified), the inhibition was 6.1%.

Consider `OCC1OC(n2cnc3c(N4CCCC4)ncnc32)C(O)C1O` (stereo unspecified), for which the inhibition is -4.2%. `COc1cccc(CN(C)CC2CCCN(CCc3ccc(Cl)cc3)C2)c1OC` (stereo unspecified): the inhibition was 3.7%. Then `Nc1nc(Nc2ccccc2F)nc(NC2CCCCC2)c1[N+](=O)[O-]`, with -0.8%; and `Cc1noc(C)c1CSCC(=O)N(CCC(C)C)c1c(N)n(Cc2ccccc2)c(=O)[nH]c1=O`, with 2.5%. Regarding `CCC(=O)Nc1c(S(=O)(=O)c2ccccc2)c2nc3ccccc3nc2n1Cc1ccccc1`, the inhibition is -4.6%. Take `COc1ccc(CNC(=O)[C@@H]2CC=C[C@@H]3CCN(C4CC4)C(=O)[C@@H]32)cc1`: the inhibition was -0.1%.

Consider `CSCCC(NC(=O)COc1ccccc1)C(=O)OCC(=O)c1cc2ccccc2o1` (stereo unspecified), for which the inhibition was 37.7% (active). Consider `CC(NC(=S)NNS(=O)(=O)c1ccc(C(C)(C)C)cc1)c1ccccc1` (stereo unspecified), for which the inhibition is -0.6%. Then `CC(=O)/C(=N\Nc1ccc(Cl)cc1Cl)Sc1cccc2cccnc12`, with 46.4% (active); and `COC(=O)c1ccc(S(=O)(=O)N2CCC(c3nc4ccccc4o3)CC2)cc1`, with 1.2%. For `COc1ccc(C(C)(NC(C)=O)c2nc(-c3ccc(S(C)(=O)=O)cc3)cs2)cc1` (stereo unspecified) the value was 1.5%; for `CC(C)N=C1CCCC1C(=S)SSC(=S)C1CCCC1=NC(C)C` (stereo unspecified), 78.9% (active); for `CC1CN(c2cc(=O)n(-c3cccc(Br)c3)c(=O)[nH]2)CC(C)O1` (stereo unspecified), -4.7%.

For the molecule `OCCC1CN(Cc2cccc(OC3CCCC3)c2)CCN1Cc1ccsc1` (stereo unspecified), the inhibition is 4.2%. As for `O=C1C(Cl)=C(Oc2ccccc2)C(=O)c2ccccc21`, the inhibition was 104% (active). With `CC(C)c1c(O)nc(SCCOc2ccc(Cl)cc2)[nH]c1=O`, the inhibition was 7.1%. Then `CCOCCCN1C(=O)C2C(C(=O)Nc3ccc(OCC)cc3)C3C=CC2(O3)C1C(=O)NC1CCCCC1` (stereo unspecified), with 74.4% (active). For `CSCCC(NC(=O)COc1ccccc1)C(=O)OCc1ccc(Cl)cc1` (stereo unspecified) the value was 2.7%. With `CCCCc1ccc(S(=O)(=O)NC(=O)C2(C)CCN2C(=O)c2ccccc2)cc1` (stereo unspecified), the inhibition was 7.2%. In the case of `Cc1ccc(CCCOC(=O)C[N+]2(C)CCCCC2)cc1`, the inhibition is -4.5%. For `CCCCOc1ccc(C(=O)NCC(=O)OCC(=O)c2c(N)n(C)c(=O)n(C)c2=O)cc1` the value was 2.3%; for `O=C(Nc1ccccc1C(=O)N1CCCCCC1)c1ccccc1Cl`, 10.2%; for `CC1Cn2c(nnc2-c2cccs2)S1` (stereo unspecified), -1.1%. Then `COCCCNC(=S)NC(=O)c1ccc([N+](=O)[O-])cc1`, with 75% (active); and `O=C(NCc1ccccc1)C1=C[C@@H](C2CCCCC2)C[C@@H](OCc2ccc(CO)cc2)O1`, with 6.4%. In the case of `CCc1nc2c(OCCOc3ccccc3)cccn2c1N(C)C(=O)c1ccccc1F`, the inhibition was 4.8%.
